Source: PubChem (National Center for Advancing Translational Sciences (NCATS))
DRD3 antagonist – qHTS of D3 Dopamine Receptor Antagonist: qHTS. D(3) dopamine receptor (Homo sapiens), P35462. D3R cells, DiscoveRx beta-arrestin luminescence, antagonist mode; hits give low values. max response, negative = inhibition, %. 2.5% of 360,000 active; in the data active means max response below about -50%; inconclusive means no clear call, values can overlap the other calls
Target sequence (P35462 whole entry, looked up): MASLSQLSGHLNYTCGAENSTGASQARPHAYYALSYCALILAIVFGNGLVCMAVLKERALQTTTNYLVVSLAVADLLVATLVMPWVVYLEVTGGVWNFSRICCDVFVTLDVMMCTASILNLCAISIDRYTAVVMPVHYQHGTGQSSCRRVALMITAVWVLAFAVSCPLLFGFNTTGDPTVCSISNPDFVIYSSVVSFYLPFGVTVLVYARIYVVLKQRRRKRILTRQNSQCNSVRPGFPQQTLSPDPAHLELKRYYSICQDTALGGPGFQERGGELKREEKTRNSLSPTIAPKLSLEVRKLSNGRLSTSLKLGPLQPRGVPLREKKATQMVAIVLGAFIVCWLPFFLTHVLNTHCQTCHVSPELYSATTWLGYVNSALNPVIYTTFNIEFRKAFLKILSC
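Cells expressing the human receptor were seeded at 1500 cells/well, incubated overnight at 37 degrees C in 5% CO2, then exposed to library compounds with dopamine controls for 90 minutes at 37 degrees C before luminescent detection.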
DT40 TDP1 no CPT – qHTS for Inhibitors of human tyrosyl-DNA phosphodiesterase 1 (TDP1): qHTS in cells in absence of CPT | DT40 Tdp1-/- hTDP1 cells, no CPT, ATP luminescence, 48 h | Potency, µM (highest dose often 46.2 µM), usual class: inhibitors | 15% of 420,000 active; further: nearly all actives have a fitted effect of over 55% in size
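Compound effects on proliferation are scored in DT40 Tdp1-/-;hTDP1 cells in the absence of CPT. ATP levels (CellTiter-Glo luminescence) are recorded after a ≥48 hr, 37 °C incubation.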
IL1B secr inh – qHTS for Inhibitors of Inflammasome Signaling: IL-1-beta AlphaLISA Primary Screen | THP-1 LPS/ATP IL-1B secretion, AlphaLISA, 16 h; hits give low values | activity change, % at 57.5 µM | 4.7% of 360,000 active | AID 743279, 2014; in the data active means activity change below about -50%; inconclusive means mostly about -30% to -49%
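Secreted IL-1B measured by AlphaLISA bead assay after 16 h compound exposure of THP-1 cells; compounds (final up to 57.5 uM) added 1 h before LPS (250 ng/mL) and ATP (1.25 mM) stimulation; lower signal means less secretion.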
ClpP mod – qHTS Assay for Activators of ClpP | ATP-dependent Clp protease proteolytic subunit (Bacillus subtilis (strain 168)), P80244 | Potency, µM (highest dose often 57.5 µM) | purified B. subtilis ClpP, FRET peptide cleavage, 20 min | AID 651965, 2013 | 1.9% of 340,000 active; active means well fitted falling curve with a large enough effect; inconclusive means small, poorly fitted or top-dose-only effect; inactive means no such curve, though single readings can be large or run the other way; further: the source files actives as falling curves though it sought activators and does not explain the sign; nearly all actives have a fitted effect of over 65% in size
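ClpP 10 microg/mL final, pH 8 Tris/KCl buffer with BSA, glycerol, Tween-20; compound pinned in; FRET-FV substrate; RT 20 min; Ex320/Em430; ΔFRET vs ADEP 5.8 microM, DMSO, no enzyme.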
DRD3 agonist – qHTS of D3 Dopamine Receptor Agonist: qHTS; D(3) dopamine receptor (Homo sapiens), P35462; D3R DiscoveRx beta-arrestin cells, luminescence, 90 min; max activation, %; 0.58% of 410,000 active; in the data active means max activation above about 30%
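Agonist mode: compounds and dopamine controls were applied to plated cells for 90 min at 37 degrees C after an overnight attachment at 1500 cells/well. Luminescent read-out followed 30 - 60 minutes at room temperature with DiscoveRx detection reagent.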
DT40 TDP1 CPT – qHTS for Inhibitors of human tyrosyl-DNA phosphodiesterase 1 (TDP1): qHTS in cells in presence of CPT; chicken DT40 Tdp1-/-;hTDP1 cells + 20 nM CPT, ATP luminescence, 48 h; Potency, µM (titrated, usually from 46.2 µM), most hits filed as inhibitors; 12% of 420,000 active; AID 686979, 2013; further: nearly all actives have a fitted effect of over 55% in size
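Chicken DT40 Tdp1-/- cells complemented with human TDP1, 400 cells/well, exposed to compounds plus 20 nM camptothecin for at least 48 h at 37 C; viability read as ATP content by CellTiter-Glo luminescence.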
Numbers stand for hits; - = inactive; ? = inconclusive; . = not tested or not shown; ! = not confirmed by another sample; [ ] = dose if it differs, or a comment. Compounds with a hit are over-represented: about 21% of the library has one in this group of screens. Unless noted, the call rests on the fitted dose curve; in most records, active means well fitted inhibition curve with a large enough effect; inconclusive means small, poorly fitted or top-dose-only effect; inactive means flat fitted curve, though single readings scatter.

SMILES	DRD3 antagonist	DT40 TDP1 no CPT	IL1B secr inh	ClpP mod	DRD3 agonist	DT40 TDP1 CPT
CCOC(=O)c1c(C)[nH]c(C2=NNC(=Nc3ccccc3OC)SC2)c1C	-	18µM	-62	-	-	?
Cc1ccc(CN2CC(N3CCCC3)CS2(=O)=O)cc1 (stereo not given)	-	-	-	-	-	-
Cc1cccc(C)c1OCC(O)Cn1c2ccccc2c2ccccc21 (stereo not given)	-	21µM	-	-	-	?
Cc1ccc(CN2C(=O)CSC(C)C2=O)cc1 (stereo not given)	-	-	-	.	-	-
CN1C(=S)SC(N2OC3C(=O)N(c4ccccc4)C(=O)C3C2c2ccc(Cl)cc2)C1(C)C (stereo not given)	-	-	-	28µM	-	-
CCOC(=O)c1c(C=O)c(C)n(Cc2ccccc2Cl)c1C	-	-	-	-	-	-
Cc1ccc(-c2cc3c(n2-c2ccc(F)cc2)CC(C)(C)CC3=O)cc1	.	18.4µM	.	-	-	16.4µM
CCCCCCCC/C=C\CCCCCCCCN	.	-	.	.	-	-
CN(Cc1ccccc1)C(=O)c1cccc(NC(=O)Cc2ccc(NC(=O)C3CCN(C(=O)CCc4ccccc4)CC3)cc2)c1	-	16µM	-	-	78	?
COc1ccccc1C(=O)Nc1ccc(-c2nc3cc(C)cc(C)c3o2)cc1	.	-	.	-	-	-
COc1cccc(-c2nc3cc(SC)ccc3cc2CN(C(=O)c2sccc2C)C2CC2)c1	.	-	.	.	.	-
CCOC(=O)c1c(NC(=O)C2CCCO2)sc(C(N)=O)c1C (stereo not given)	-	-	-	28µM	-	-
CCOC(=O)COn1c(-c2cccc(Cl)c2)nc2ccc([N+](=O)[O-])cc21	-	-	-	-	-	-
O=C(c1ccc(F)cc1Cl)N(c1ccccn1)C1CCCCC1	-	15µM	-	-	-	18µM
COc1[nH]c(/N=C/c2ccco2)c(C#N)c1C#N	.	?	.	-	.	16µM
Cc1sc2ncnc(NCC(O)c3ccccc3)c2c1C (stereo not given)	-	4.6µM	-	.	-	7.3µM
COCC(=O)N(CCN(C)C)Cc1cc2cc3c(cc2nc1Cl)OCO3	-	-	-	-	-	-
CCN(CC)S(=O)(=O)c1ccc(NCc2ccccn2)nc1	-	-	-	-	-	-
O=C(Nc1ccc(-c2noc(-c3cccs3)n2)cc1)c1cccnc1	-	29µM	?	-	-	?
COc1cc(N(C(=O)Cc2cccs2)C(C(=O)NC2CCCCC2)c2cccc(OC)c2OC)ccc1-n1cnnn1 (stereo not given)	-	26µM	-	-	-	12µM
Cc1oc(-c2ccccc2)nc1CSc1nnc(C)n2c1cc1sccc12	.	?	.	-	-	?
O=C(Nc1ccc(Cc2ccncc2)cc1)C1CCC(N2C(=O)C3CC=CCC3C2=O)CC1 (stereo not given)	-	16µM	-71	-	-	21µM
COc1ccc(NC(=S)N2CCN(c3ccc4c(c3)C3CCN(C(=O)OCc5ccccc5)C4C3)CC2)c(OC)c1 (stereo not given)	-	5.17µM	-	-	-	7.31µM
CC(C)NC(=S)NC(c1ccccc1)(c1ccccc1)c1ccccc1	-	23µM	-	-	-	?
CC(=O)Nc1cc2c(cc1[N+](=O)[O-])-c1ccccc1C2=NO	-	-	-	-	-	?
Cc1cc(=O)[nH]c(SCc2nc3ncccn3c2Br)n1	-	-	-	28µM	-	-
O=C(NCC(c1cccs1)N1CCOCC1)C1CCN(S(=O)(=O)c2cccc(C(F)(F)F)c2)CC1 (stereo not given)	-	?	-	-	-	?
Cc1ccc(NC(=O)c2sc3nc(-c4ccc(F)cc4)ccc3c2N)cc1F	.	21µM	.	-	-	12µM
